Compound activity deposited in PubChem BioAssay by National Center for Advancing Translational Sciences (NCATS).
An excerpt weighted towards active compounds, which were near 7.9% of everything screened.
Lassa entry inh – inhibitors of Lassa virus binding or cell entry; Lassa virus pseudotype entry inhibition, cell reporter; Potency, µM (doses to about 37.9 µM), hits mostly inhibitors; 300,000 compounds, 1.2% hits; AID 540256; calls by dose curve; tested in HEK293 cells; note: nearly all actives have a fitted effect of over 50% in size
HCMV inh – inhibitors of human cytomegalovirus. activity change, negative = inhibition, % at 57.5 µM. HFF cells, HCMV-luciferase reporter, 72 h; stronger effect = lower value. AID 1259415. 410,000 compounds, 4.5% hits; in the data active = activity change below about -60%; inconclusive = no clear call, values can overlap the other calls; inactive = above about -39%
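Inhibition of viral replication was scored as loss of reporter luminescence in HFFs infected with HCMV-luciferase (MOI 1 PFU/cell) for 72 h; compounds tested at 2 doses, normalized to buffer and Salinomycin controls.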
MARV entry inh – Marburg virus entry inhibition. Potency, µM (highest dose often 37.8 µM), usual class: inhibitors. 300,000 compounds, 1.8% hits. Marburg virus pseudotyped entry inhibition, cell reporter; calls by dose curve; tested in HEK293 cells
FMDV inh – antivirals against foot and mouth disease virus. FMDV antiviral cell-based qHTS. Potency, µM (top dose mostly 57.9 µM), most hits filed as inhibitors. 410,000 compounds, 1.2% hits. AID 1159524; calls by dose curve; tested in HEK293T cells; note: read-out not given here; nearly all actives have a fitted effect of over 45% in size
HCV inhibitor – blocks hepatitis C virus; Huh7.5.1 HCVcc-Cre infection, luciferase reporter, 44 h; Potency, µM (doses to about 41.8 µM), hits mostly inhibitors; 340,000 compounds, 3.4% hits; AID 651820; active = well fitted inhibition curve with a large enough effect; inconclusive = small, poorly fitted or top-dose-only effect, or another doubt; inactive = no such curve, though single readings can be large or run the other way
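Reporter virus HCVcc-Cre (~0.5 moi) infects cells exposed to compound; seeding density 1,000 cells/well with 4 h settling beforehand. Luminescence, 15 sec read, taken 44 h post-infection following a 15 min RT substrate incubation.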
Of the large screens only hits and unclear results are named; the others gave an inactive call.

CC(=O)Nc1ccc(N(C(=O)c2ccco2)C(C(=O)NC2CCCCC2)c2ccccc2)cc1 (stereo not drawn)	Lassa entry inh inconclusive, HCMV inh -64, MARV entry inh inconclusive
Cc1c(C(=O)N2CCC(C)CC2)oc2ccc3c(c12)C(O)CC1(CCCCC1)O3 (stereo not drawn)	HCMV inh -70, HCV inhibitor inconclusive (no result: Lassa entry inh, MARV entry inh)
COc1ccccc1C(=O)Nc1cccc(N2CCC(NCc3cnn(-c4ccccc4)n3)CC2)c1	none (no result: Lassa entry inh, HCMV inh, MARV entry inh, HCV inhibitor)
C=C1C(=O)[C@]23C[C@H]1CC[C@H]2[C@]1(C)[C@@H](O)CC[C@@](C)(C(=O)O)[C@H]1C[C@@H]3O	FMDV inh 39.8µM (no result: Lassa entry inh, MARV entry inh, HCV inhibitor)
CCOC(=O)c1c(NC(C)=O)c2c3c(sc2n1Cc1cccc(Cl)c1)CCCC3	HCMV inh -83.6, MARV entry inh inconclusive (no result: Lassa entry inh, HCV inhibitor)
CC(C)Oc1cccc(Nc2nccc3c2cc(-c2ccc(C(=O)N(C)C)cc2)n3C)c1	none (no result: Lassa entry inh, MARV entry inh, FMDV inh, HCV inhibitor)
COc1cc(NC(=O)c2ccc(Cl)cc2)c(OC)cc1NC(=O)CN1CCOCC1	Lassa entry inh inconclusive, MARV entry inh inconclusive, FMDV inh inconclusive
CCOC(=O)CSc1nc(-c2ccc(F)cc2)cc(C(F)(F)F)c1C#N	FMDV inh 32µM (no result: HCV inhibitor)
O=C(CCCCCNc1nc(=S)[nH]c2ccccc12)NCCC1=CCCCC1	Lassa entry inh inconclusive, HCV inhibitor inconclusive
Cc1ccc(S(=O)(=O)c2nc(-c3ccccc3Cl)oc2N(C)C)cc1	Lassa entry inh inconclusive, HCV inhibitor 20µM (no result: HCMV inh)
CN(C)S(=O)(=O)c1ccc(C(=O)NCCOc2ccccc2)cc1	MARV entry inh inconclusive
COc1cc(C(=O)NC2CCCc3ccccc32)cc(OC)c1C (stereo not drawn)	MARV entry inh inconclusive
Cc1c(OCC(=O)NCCCN2CCCC2=O)ccc2c3c(c(=O)oc12)CCCC3	HCMV inh active (no result: Lassa entry inh, MARV entry inh)
COC1=C(OC)C(Cl)=C(CC2C(=O)OC(C)(C)OC2=O)CC1	none (no result: Lassa entry inh, HCMV inh, FMDV inh, HCV inhibitor)
C=CCNc1c2c(nc3nnnn13)CCCC2	none
O=C(c1ccco1)N1CCN(C2CN(C3CCCCC3)S(=O)(=O)C2)CC1 (stereo not drawn)	none (no result: MARV entry inh, HCV inhibitor)
COc1cccc(N2CCN(C(=O)c3ccc4nc[nH]c4c3)CC2)c1	none
Cc1ccc(C2=CC(c3ccc(N(C)C)cc3)n3nnnc3N2)cc1 (stereo not drawn)	HCMV inh -76.1, HCV inhibitor inconclusive (no result: Lassa entry inh, MARV entry inh)
Cc1ccc(OCC(=O)NNC(=O)Cn2c(=O)cnc3ccccc32)cc1	HCMV inh -97
COc1cc(-c2[nH]ncc2CN2CCN(c3cccc(C)n3)CC2)cc(OC)c1OC	HCV inhibitor 11µM (no result: Lassa entry inh, MARV entry inh)
CCN(Cc1ccccc1)c1ccc(/C=N/N=C(N)N)cc1	Lassa entry inh 8.2µM, HCMV inh -61.9, MARV entry inh 6.51µM, FMDV inh inconclusive, HCV inhibitor inconclusive
CCOC(=O)N(C)C[C@H]1OCc2cnnn2CCCC(=O)N([C@H](C)CO)C[C@@H]1C	none (no result: Lassa entry inh, MARV entry inh, FMDV inh, HCV inhibitor)
CCOC(=O)c1c(NC(=S)NC(=O)c2ccc(Cn3cc(Cl)cn3)o2)sc2c1CCC(C)C2 (stereo not drawn)	HCMV inh -71, HCV inhibitor inconclusive (no result: Lassa entry inh)
COc1ccc(/C=C(\C#N)C(=O)OCC(=O)Nc2c(C)cccc2C)cc1	HCMV inh -61, MARV entry inh inconclusive
CCOC(=O)c1c(NC(=O)c2ccc(-n3cnnn3)cc2)sc2c1CCCC2	Lassa entry inh 16µM, MARV entry inh inconclusive, HCV inhibitor inconclusive (no result: HCMV inh)
CC(C)c1ccc(/C=N/N2CCCCC2)cc1	HCMV inh -70, MARV entry inh inconclusive
O=C([C@@H]1[C@@H](CO)[C@@H]2Cn3c(cccc3=O)[C@H]1N2Cc1cccc(Cl)c1)N1CCOCC1	none (no result: Lassa entry inh, MARV entry inh, FMDV inh, HCV inhibitor)
CC(C)CC1NC(=O)c2cc(Cl)ccc2-n2c1nc1ccc(F)cc1c2=O (stereo not drawn)	none (no result: Lassa entry inh, MARV entry inh, FMDV inh)
Cc1ccc(/C=N/N2C(=S)SC(C)(C)C2N(O)C(=O)Nc2ccc([N+](=O)[O-])cc2)cc1 (stereo not drawn)	MARV entry inh inconclusive, HCV inhibitor 11µM
O=C(NC(=S)Nc1ccc(N2CCOCC2)cc1)c1cccc(Cl)c1	MARV entry inh inconclusive, HCV inhibitor 25µM
O=C(CNC(=S)NC(=O)C1CCCCC1)c1ccccc1	HCMV inh -78.8, MARV entry inh inconclusive
COc1ccccc1C(=O)Nc1cccc(C(=O)OCc2cc(=O)n3cc(C)sc3n2)c1	HCMV inh inconclusive (no result: MARV entry inh, HCV inhibitor)
C#CCOc1c(Br)cc(/C=N/O)cc1OCC	Lassa entry inh inconclusive, HCMV inh inconclusive, HCV inhibitor 2.2µM
O=C(Nc1sc2c(c1C(=O)O)CCCC2)c1ccc(F)cc1	Lassa entry inh inconclusive, MARV entry inh 2.5µM
CC(C)c1[nH]nc2c1C(c1cccc(C(F)(F)F)c1)N(c1ccccc1)C2=O (stereo not drawn)	none (no result: Lassa entry inh, MARV entry inh, FMDV inh, HCV inhibitor)
Cc1c(OCC(=O)N2CCC(C(=O)O)CC2)ccc2c3c(c(=O)oc12)CCC3	HCV inhibitor 0.32µM (no result: Lassa entry inh, MARV entry inh)
COc1cc2c(c(OC)c1OC)-c1ccc(SC)c(=O)cc1C(NC(=O)c1ccccc1)CC2 (stereo not drawn)	Lassa entry inh inconclusive, HCMV inh -63.4, MARV entry inh inconclusive
Cc1ccn2cc(-c3cccc([N+](=O)[O-])c3)nc2c1	Lassa entry inh 4.5µM, MARV entry inh inconclusive
COc1ccc(N2CCC(CNC(=S)Nc3ccc(C)cc3C)C2)cc1 (stereo not drawn)	HCV inhibitor inconclusive (no result: Lassa entry inh, MARV entry inh)
Cn1c(=O)c2ncn(CC(=O)N/N=C/c3ccco3)c2n(C)c1=O	none
CN(c1ccccc1)S(=O)(=O)c1ccccc1Br	HCMV inh -81, HCV inhibitor inconclusive (no result: Lassa entry inh, MARV entry inh)
COc1cc2c(cc1OC)CN(c1ccc(C(F)(F)F)cn1)CC2	MARV entry inh inconclusive, HCV inhibitor inconclusive
CCCOc1c(Br)cc(/C=N/O)cc1OC	MARV entry inh 10µM
Cc1ccn2cc(-c3cccc(S(=O)(=O)N4CCCC4)c3)nc2c1	Lassa entry inh inconclusive, HCMV inh -64, MARV entry inh inconclusive, HCV inhibitor 11µM
CC(C)CC1C(=O)N(Cc2cn(Cc3ccco3)nn2)CCS(=O)(=O)N1Cc1ccc(-c2ccccc2)cc1 (stereo not drawn)	MARV entry inh inconclusive, FMDV inh inconclusive (no result: Lassa entry inh, HCV inhibitor)
COc1ccc(CN(C)C(=O)CCl)cc1	FMDV inh inconclusive, HCV inhibitor inconclusive (no result: Lassa entry inh, MARV entry inh)
CC(=O)Nc1ccc(N(C(=O)c2ccco2)C(C(=O)NC2CCCC2)c2cccs2)cc1 (stereo not drawn)	none
COc1ccc(C(C(=O)NC2CCCCC2)N(C(=O)CCl)c2ccc(C)cc2)cc1 (stereo not drawn)	Lassa entry inh inconclusive, HCMV inh -99, MARV entry inh inconclusive, FMDV inh inconclusive, HCV inhibitor 0.56µM
Cc1onc(-c2ccccc2)c1C(=O)Nc1ncc([N+](=O)[O-])s1	Lassa entry inh inconclusive, HCMV inh -95.5, MARV entry inh inconclusive, FMDV inh inconclusive, HCV inhibitor inconclusive
Cc1nn(CC(=O)NCCc2ccccc2)c(=O)c2ccccc12	none
